Laboratory results published in PubChem BioAssay AID1159580 (chemical genetic matrix, 2015).
Values joined by “and” are separate entries in the source; they are usually repeats but may differ in a detail not shown here. Equal values may be shown once. Hit rate of the full screen: of about 5,500 compounds, about 2,000 (36%) were called active. Inconclusive results (about 18%) are left out. Cut-off read from the data, not from the text of the source: active = normalized growth mostly below about 0.91 (no sharp cut-off); inconclusive = no clear call, values can overlap the other calls; inactive = mostly above about 0.92. This is one part of the list.

Assay: chemical genetic growth profiling, strain panel (AID 1159580);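 note: tested at 20 µM; growth read once vehicle control cultures reached saturation at 30 °C; 1 = growth at the plate median or of vehicle wells; lower values mean less growth of the strain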
Settings: S. cerevisiae deletion strains, growth OD

Measured: normalized growth

Oc1c(Br)cc(Br)c2cccnc12
active: locus YAL013W, strain DEP1, stronger effect = lower value 0.0586 | locus YAL021C, strain ccr4, stronger effect = lower value 0.0663 | locus YAL026C, strain drs2, stronger effect = lower value 0.0631 | locus YAL030W, strain snc1, stronger effect = lower value 0.055 | locus YBL061C, strain skt5, stronger effect = lower value 0.0586 | locus YBR009C, strain hhf1, stronger effect = lower value 0.0623 | locus YBR021W, strain FUR4, stronger effect = lower value 0.0949 | locus YBR023C, strain chs3, stronger effect = lower value 0.0634 | locus YBR171W, strain sec66, stronger effect = lower value 0.0756 | locus YBR229C, strain ROT2, stronger effect = lower value 0.0506 | locus YBR231C, strain swc5, stronger effect = lower value 0.0629 | locus YBR279W, strain paf1, stronger effect = lower value 0.0612 | locus YCL011C, strain gbp2, stronger effect = lower value 0.0575 | locus YCL016C, strain dcc1, stronger effect = lower value 0.0701 | locus YCL029C, strain bik1, stronger effect = lower value 0.07 | locus YCL061C, strain MRC1, stronger effect = lower value 0.0647 | locus YCL069W, strain vba3, stronger effect = lower value 0.0645 | locus YCR088W, strain abp1, stronger effect = lower value 0.0595 | locus YDL005C, strain med2, stronger effect = lower value 0.0726 | locus YDL035C, strain GPR1, stronger effect = lower value 0.0512 | locus YDL040C, strain nat1, stronger effect = lower value 0.0563 | locus YDL074C, strain BRE1, stronger effect = lower value 0.0885 | locus YDL101C, strain DUN1, stronger effect = lower value 0.0585 | locus YDL134C, strain PPH21, stronger effect = lower value 0.0526 | locus YDL185W, strain tfp1, stronger effect = lower value 0.0677 | locus YDL192W, strain arf1, stronger effect = lower value 0.0671 | locus YDR001C, strain nth1, stronger effect = lower value 0.0572 | locus YDR069C, strain doa4, stronger effect = lower value 0.0693 | locus YDR101C, strain arx1, stronger effect = lower value 0.0674 | locus YDR137W, strain rgp1, stronger effect = lower value 0.107 | locus YDR150W, strain NUM1, stronger effect = lower value 0.0621 | locus YDR159W, strain sac3, stronger effect = lower value 0.0892 | locus YDR162C, strain NBP2, stronger effect = lower value 0.0492 | locus YDR195W, strain ref2 0.126 | locus YDR297W, strain sur2, stronger effect = lower value 0.0575 | locus YDR318W, strain mcm21, stronger effect = lower value 0.071 | locus YDR334W, strain swr1, stronger effect = lower value 0.0608 | locus YDR335W, strain msn5, stronger effect = lower value 0.0583 | locus YDR388W, stronger effect = lower value 0.0637 | locus YDR392W, strain spt3, stronger effect = lower value 0.0808 | locus YDR502C, strain sam2, stronger effect = lower value 0.0753 | locus YEL003W, strain gim4, stronger effect = lower value 0.0546 | locus YEL037C, strain rad23, stronger effect = lower value 0.0573 | locus YEL061C, strain CIN8 (second series), stronger effect = lower value 0.145 | locus YEL061C, strain CIN8, stronger effect = lower value 0.05 | locus YER015W, strain faa2, stronger effect = lower value 0.0595 | locus YER016W, strain bim1, stronger effect = lower value 0.0608 | locus YER110C, stronger effect = lower value 0.0879 | locus YER111C, strain swi4, stronger effect = lower value 0.0694 | locus YER155C, strain BEM2 (second series), stronger effect = lower value 0.0894 | locus YER155C, strain BEM2, stronger effect = lower value 0.0691 | locus YER167W, strain BCK2, stronger effect = lower value 0.0561 | locus YFR010W, strain ubp6, stronger effect = lower value 0.0731 | locus YGL078C, strain dbp3, stronger effect = lower value 0.0674 | locus YGL086W, strain mad1, stronger effect = lower value 0.0628 | locus YGL167C, strain pmr1, stronger effect = lower value 0.079 | locus YGL173C, strain kem1, stronger effect = lower value 0.0675 | locus YGL227W, strain vid30, stronger effect = lower value 0.0683 | locus YGL240W, strain doc1, stronger effect = lower value 0.0807 | locus YGL248W, strain PDE1, stronger effect = lower value 0.0474 | locus YGL253W, strain hxk2, stronger effect = lower value 0.0544 | locus YGR078C, strain PAC10, stronger effect = lower value 0.0525 | locus YGR135W, strain pre9, stronger effect = lower value 0.0723 | locus YGR229C, strain SMI1, stronger effect = lower value 0.0593 | locus YGR252W, strain gcn5, stronger effect = lower value 0.146 | locus YHR013C, strain ard1, stronger effect = lower value 0.115 | locus YHR027C, strain rpn1, stronger effect = lower value 0.0627 | locus YHR030C, strain SLT2, stronger effect = lower value 0.0528 and 0.107 | locus YHR079C, strain IRE1 (second series), stronger effect = lower value 0.0637 | locus YHR079C, strain IRE1, stronger effect = lower value 0.113 | locus YHR094C, strain hxt1, stronger effect = lower value 0.0678 | locus YHR129C, strain ARP1, stronger effect = lower value 0.059 | locus YHR142W, strain chs7, stronger effect = lower value 0.0809 | locus YHR200W, strain rpn10, stronger effect = lower value 0.0663 | locus YIL066C, strain RNR3, stronger effect = lower value 0.051 | locus YIL073C, strain SPO22, stronger effect = lower value 0.15 | locus YIL125W, strain kgd1, stronger effect = lower value 0.0707 | locus YIR030C, strain dcg1, stronger effect = lower value 0.0676 | locus YJL092W, strain hpr5, stronger effect = lower value 0.0584 | locus YJL095W, strain BCK1 (second series), stronger effect = lower value 0.0568 | locus YJL095W, strain BCK1, stronger effect = lower value 0.0606 and 0.106 | locus YJL115W, strain asf1, stronger effect = lower value 0.072 | locus YJL129C, strain trk1, stronger effect = lower value 0.0904 | locus YJL134W, strain LCB3, stronger effect = lower value 0.0513 | locus YJL154C, strain vps35, stronger effect = lower value 0.0576 | locus YJL164C, strain tpk1, stronger effect = lower value 0.0622 | locus YJL166W, strain qcr8, stronger effect = lower value 0.0631 | locus YJL168C, strain set2, stronger effect = lower value 0.0664 | locus YJL187C, strain SWE1 (second series), stronger effect = lower value 0.0507 | locus YJR043C, strain POL32, stronger effect = lower value 0.0636 | locus YJR066W, strain TOR1, stronger effect = lower value -4.7e-05
